Most compounds without a hit are left out; they make up all but 1.6% or so of the library.
KCNQ2 block: rat KCNQ2 potassium channel inhibitors, primary screen, cell-based, CHO-K1, FluxOR thallium flux, B-score. 20 min; active compounds read low. B-score at 10 µM. 310,000 compounds, 1.1% hits. AID 2156, 2009;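 active = fluorescence ratio B-score at most minus 3 library SDs, with starting brightness B-score within 2 library SDs, cut at about -5.5 in these data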
KCNQ2 enhance: potentiators of rat KCNQ2 potassium channel; 310,000 compounds, 0.54% hits; Potassium voltage-gated channel subfamily KQT member 2 (Rattus norvegicus), O88943; CHO-K1 KCNQ2, FluxOR thallium flux fluorescence; active compounds read high; B-score at 10 µM;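 active = fluorescence ratio B-score at least 3 SD of library B-scores, with initial fluorescence B-score within 3 of them, cut at about 5.3 in these data; same plate scores as AID 2156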;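 also: B-score of peak minus minimum over baseline fluorescence ratio after K+ and Tl+ stimulus; positive B-score means potentiation of KCNQ2 with more thallium influx and brighter signal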
Kir21 conf inh: mouse Kir2.1 channel blockers, retest, confirmation, cell-based, FluxOR thallium flux, duplicate | shares compounds with KCNQ2 enhance | Kir2.1-expressing cells, FluxOR thallium flux fluorescence; active compounds read low | Tl flux remaining, % of negative control (active compounds read low), % at 10 µM | 2,300 compounds, 41% hits;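 active = Primary-screen hit whose thallium flux fell at least 3 control SD below untreated wells in both duplicates, with normal baseline fluorescence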
HEK293 ctr: alters thallium flux in parental HEK293 cells, Kir2.1 counter-screen; AID 2105; 2,300 compounds, 19% hits; FluxOR signal as % of negative control (100 = no effect), % at 10 µM; FluxOR thallium flux fluorescence; 0% = unstimulated blank wells; shares compounds with KCNQ2 enhance;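 active = dye signal at least 3 control SD above or below untreated wells in both duplicates, raw fluorescence within 3, either direction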;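 also: percent is based on the flux ratio of peak minus minimum fluorescence over baseline F0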
CHO-K1 ctr: nonspecific thallium flux increase in parental CHO-K1, confirmation, counter-screen for KCNQ2 potentiator project, cell-based, FluxOR thallium flux, duplicate | activity increase over 3SD of controls, % at 10 µM | parental CHO-K1 cells, FluxOR thallium flux fluorescence; zero = vehicle mean+3SD, 100% = vehicle-minus-blank window | 1,200 compounds, 43% hits | shares compounds with KCNQ2 enhance | AID 2282, 2010;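 active = signal rise of at least 3 SD above the untreated control mean, in both duplicate wells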;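 also: counter screen of KCNQ2 potentiator hits so any rise reflects channel-independent effects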
KCNQ1 sel pot: human KCNQ1 channel potentiation off-target, confirmation, selectivity assay for KCNQ2 potentiator project, cell-based, CHO, FluxOR thallium flux. shares compounds with KCNQ2 enhance. CHO KCNQ1 stable, FluxOR thallium flux fluorescence; beyond 3SD, as % of vehicle-control signal. activation over 3SD threshold, % at 10 µM. 1,200 compounds, 28% hits. AID 2283, 2010;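 active = fluorescence ratio rise of at least 3 SD of vehicle wells above their mean, in both replicate wells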
KCNQ2 pot confirm: rat KCNQ2 channel potentiators, confirmation, cell-based, CHO, FluxOR thallium flux, duplicate | shares compounds with KCNQ2 enhance | AID 2287, 2010 | potentiation, less the hit threshold, % at 10 µM | 1,200 compounds, 68% hits | CHO-KCNQ2 cells, FluxOR thallium flux fluorescence;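 active = fluorescence ratio rising 3 SD or more over the vehicle control mean in both replicates, plus primary screen hit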;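 also: peak minus minimum thallium fluorescence divided by baseline after K/Tl stimulus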
Kir2-1 sel: mouse Kir2.1 channel activation off-target, confirmation, selectivity assay for KCNQ2 potentiator project, cell-based, HEK293, FluxOR thallium flux | HEK293 Kir2.1, FluxOR thallium flux fluorescence | 1,200 compounds, 2% hits | shares compounds with KCNQ2 enhance | activity over 3SD threshold, % at 10 µM | AID 2345, 2010;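 active = fluorescence ratio rise of at least 3 SD above the vehicle-control mean, seen in both replicates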
KCNQ2 W236L pot: potentiators of retigabine-insensitive KCNQ2 W236L, mechanism study for KCNQ2 potentiator project, cell-based, rat KCNQ2 W236L, CHO, automated patch clamp | shares compounds with KCNQ2 enhance | automated patch clamp current | current increase over 3SD of negative controls (%), active compounds read high, % at 25 µM | 940 compounds, 10% hits | AID 2558, 2010;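 active = current increase at least 3 SD of the untreated controls above them in both duplicate recordings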
Target sequence (O88943 whole entry W236L, looked up): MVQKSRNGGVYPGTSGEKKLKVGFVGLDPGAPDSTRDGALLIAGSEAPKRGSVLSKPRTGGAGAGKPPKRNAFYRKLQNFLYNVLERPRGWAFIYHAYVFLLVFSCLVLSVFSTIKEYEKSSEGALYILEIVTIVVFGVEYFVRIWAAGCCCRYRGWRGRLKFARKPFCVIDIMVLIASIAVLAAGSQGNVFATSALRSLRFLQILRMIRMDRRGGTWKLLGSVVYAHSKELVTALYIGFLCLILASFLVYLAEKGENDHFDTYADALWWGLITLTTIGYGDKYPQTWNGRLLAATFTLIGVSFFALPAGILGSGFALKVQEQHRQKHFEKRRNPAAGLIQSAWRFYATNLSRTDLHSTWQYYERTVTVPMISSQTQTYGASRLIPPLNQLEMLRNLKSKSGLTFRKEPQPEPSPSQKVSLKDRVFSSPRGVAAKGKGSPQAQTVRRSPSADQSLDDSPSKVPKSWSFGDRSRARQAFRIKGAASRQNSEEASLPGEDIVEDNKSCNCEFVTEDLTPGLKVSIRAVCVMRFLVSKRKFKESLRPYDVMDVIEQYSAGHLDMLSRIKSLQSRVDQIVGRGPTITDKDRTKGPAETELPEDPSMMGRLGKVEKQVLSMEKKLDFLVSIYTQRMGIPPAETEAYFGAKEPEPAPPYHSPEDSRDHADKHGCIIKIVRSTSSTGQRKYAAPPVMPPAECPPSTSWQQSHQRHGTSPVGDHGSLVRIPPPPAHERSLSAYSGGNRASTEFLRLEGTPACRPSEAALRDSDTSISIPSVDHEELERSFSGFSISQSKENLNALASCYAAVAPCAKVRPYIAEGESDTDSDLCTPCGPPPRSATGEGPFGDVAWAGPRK
Large screens that a line does not name were inactive (follow-up assays come after a bar, where shown).

O=C(c1ccc(O)cc1)c1ccc(O)cc1O	none
O=C(NN1CC(C(=O)OCc2ccc(Br)cc2)CC1=O)c1ccccc1 (configuration not stated)	KCNQ2 enhance 9.7 | Kir21 conf inh inactive | HEK293 ctr inactive | CHO-K1 ctr 13 | KCNQ1 sel pot inactive | KCNQ2 pot confirm 55 | Kir2-1 sel inactive | KCNQ2 W236L pot 3.6%
O=C(Nc1ccc2c(c1)OCO2)C(c1ccccc1)N1CCCCC1 (configuration not stated)	none (no result: KCNQ2 enhance)
CCN(CC)c1ncnc2c1cnn2Cc1ccc(Cl)cc1	none
Cc1ccc(C)c(N2CCN(C(=O)Cc3ccc(NC4=NC5CS(=O)(=O)CC5S4)cc3)CC2)c1 (configuration not stated)	none (no result: KCNQ2 enhance)
O=C(c1cc2ccccc2[nH]1)N1CCOCC1	none
COc1cccc(CNc2ccc3[nH]c(=O)[nH]c3c2)c1OCc1ccccc1	KCNQ2 enhance 7.9 | CHO-K1 ctr 32 | KCNQ1 sel pot inactive | KCNQ2 pot confirm inactive | Kir2-1 sel inactive
Cc1cc(Br)cc(Br)c1OCC(=O)NNC(=O)Nc1ccccc1	none (no result: KCNQ2 enhance)
Cc1ccc(C(=O)NNC(=O)c2ccc3ncccc3c2)cc1	none
Cc1ccoc1C(=O)Nc1ccc2ccccc2c1	KCNQ2 enhance 19 | Kir21 conf inh inactive | HEK293 ctr inactive | CHO-K1 ctr 49 | KCNQ1 sel pot inactive | KCNQ2 pot confirm 75 | Kir2-1 sel inactive | KCNQ2 W236L pot inactive
Cc1ccccc1-c1nc2ccc(Cl)cc2c(=O)n1O	none (no result: KCNQ2 enhance)
CCOC(=O)CSc1nnc(-c2ccco2)n1-c1ccccc1	none (no result: KCNQ2 enhance)
CCCCN(CCO)c1ncnc2sc(-c3ccccc3)cc12	none
CCCCN(CCCC)CCNC(=O)CN1C(=O)COc2ccc(S(=O)(=O)N3CCC(C)CC3)cc21	none (no result: KCNQ2 enhance)
CCC(=O)N1CCN(c2cc(N3CCN(C)CC3)c(F)cc2[N+](=O)[O-])CC1	none
Cc1cc(SCC(=O)c2cc(C)n(C)c2C)nc2ccccc12	none (no result: KCNQ2 enhance)
O=C(NNc1ncnc2ccccc12)c1cccc(Cl)c1	none
Cc1cc(O)c(C(C)C)cc1NS(=O)(=O)c1ccccc1	none (no result: KCNQ2 enhance) | Kir21 conf inh 45% | HEK293 ctr inactive
Cc1cc2nc(C)c3c(n2n1)CCC3	none
CCCCNC(=O)Cn1c2c(c(-c3ccccc3Cl)cc1=O)CCC2	none
c1ccc(-c2nc(N3CCCCC3)nc3ccccc23)cc1	none (no result: KCNQ2 enhance)
COc1ccc(-c2c[n+](CC(=O)c3ccccc3)c3n2CCCCC3)cc1	none (no result: KCNQ2 enhance)
C#CCNC(=O)C1=C[C@@H](c2ccc(C(F)(F)F)cc2)[C@H](CCCO)[C@@H](OCC)O1	none
Cc1cc(Cl)c(S(=O)(=O)N2CCCC2)cc1OCC(=O)NC1CCCCC1	KCNQ2 enhance 27.4 | Kir21 conf inh inactive | HEK293 ctr 139.0% | CHO-K1 ctr inactive | KCNQ1 sel pot inactive | KCNQ2 pot confirm 132.9 | Kir2-1 sel inactive | KCNQ2 W236L pot inactive
CCCCc1ccc(-c2ccc(Br)cc2O)nc1	KCNQ2 enhance 6 | Kir21 conf inh inactive | HEK293 ctr inactive | CHO-K1 ctr inactive | KCNQ1 sel pot 59 | KCNQ2 pot confirm inactive | Kir2-1 sel inactive
O=C(CSCc1ccccc1)NCCc1ccc(F)cc1	none
CCOc1[nH]n(-c2ccccc2)c(=O)c1C=Nc1ccc(OC)cc1	none
O=c1[nH]cnc2scc(-c3ccc(-c4ccccc4)cc3)c12	none (no result: KCNQ2 enhance)
COc1ccc2c(c1)cc(C(=O)N[C@H](C(=O)N1CCC(C(=O)O)CC1)C(C)C)n2C	none (no result: KCNQ2 enhance)
CC1=CC(C)(C)NC(=S)N1c1ccc(C)c(C)c1	none
COc1ccc(NC(=O)C(=O)N/N=C(\C)CC(=O)Nc2cc(C)ccn2)c(OC)c1	none
CC(C)CN1C(=O)/C(=C/c2cccs2)NC1=S	KCNQ2 enhance 12 | Kir21 conf inh inactive | HEK293 ctr 322% | CHO-K1 ctr inactive | KCNQ1 sel pot inactive | KCNQ2 pot confirm 57 | Kir2-1 sel inactive | KCNQ2 W236L pot inactive
CC(C)(C)c1ccc(C(=O)NC(=S)N2CCCC2)cc1	none
CC1CCC(C(C)C)C(OC(=O)Cn2c(-c3ccccc3)[n+](C)c3ccccc32)C1 (configuration not stated)	none (no result: KCNQ2 enhance) | Kir21 conf inh 26% | HEK293 ctr inactive
COc1ccc(CC(=O)NC2CCSc3ccccc32)c(OC)c1 (configuration not stated)	none (no result: KCNQ2 enhance) | Kir21 conf inh 72% | HEK293 ctr inactive
CC1=NN(C(=O)c2ccc(Cn3nc(C)c([N+](=O)[O-])c3C)cc2)C(O)(C(F)(F)F)C1 (configuration not stated)	none
CCN(CCCNC(=O)COc1cc(=O)n(C)c2ccccc12)c1cccc(C)c1	none (no result: KCNQ2 enhance) | Kir21 conf inh 60% | HEK293 ctr inactive
CC1=NOC(=O)/C1=C/c1ccc(O)cc1	none
Cc1ccc(NC(=O)CS(=O)CC(=O)N(CC(=O)NC(C)(C)C)c2cccc(C)c2C)cc1 (configuration not stated)	none (no result: KCNQ2 enhance)
CCN(CC)CC(=O)NC12CC3CC(CC(C3)C1)C2	none (no result: KCNQ2 enhance)
